Cycloheximide cs – Cycloheximide Counterscreen for Small Molecule Inhibitors of Shiga Toxin. max response, %. hit rate 12% among 300,000. cell reporter, cycloheximide protein synthesis inhibition counterscreen; in the data active means max response mostly above about 13%, no sharp cut-off; inactive means mostly below about 14%; further: read at 38.3 µM for the half of the compounds with a filed dose; 0% is about no effect
Shiga toxin inh – A qHTS for Small Molecule Inhibitors of Shiga Toxin; Vero cells, Shiga toxin protein synthesis inhibition reporter; hit rate 9.2% among 290,000; inhibition, % at 38.7 µM; in the data active means inhibition mostly above about 28%, no sharp cut-off; inactive means mostly below about 43%; further: 0% is about no effect
SARS PLP yeast – qHTS of Yeast-based Assay for SARS-CoV PLP. S. cerevisiae expressing SARS-CoV PLpro, growth rescue. Potency, µM (doses to about 32.9 µM), inactives show at the top dose activity, positive = growth rescue, hits mostly activators. hit rate 0.19% among 330,000. AID 485353, 2010; further: potency means the concentration at half of the fitted maximal effect; 0% is about no effect; nearly all actives have a fitted effect of over 55% in size
NS1 function inh – qHTS Assay for Inhibitors of Influenza NS1 Protein Function | Potency, µM (series often up to 46.1 µM), for inactives: at the top dose activity, positive = more growth | hit rate 0.4% among 270,000 | AID 2326, 2010; further: potency means the concentration at half of the fitted maximal effect; actives are rising curves; nearly all actives have a fitted effect of over 50% in size
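In this qHTS, NS1 from influenza A is expressed in budding yeast, where it slows growth. Cells are switched from glucose to 2% galactose medium (pH 6.0, -URA), treated with compound, and growth recovery is read at OD600.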
TbPYK inhibitor – qHTS of Trypanosoma Brucei Inhibitors; pyruvate kinase (Trypanosoma brucei), Q57TT1; TbPYK enzyme, Kinase-Glo Plus ATP luminescence, 45 min; Potency, µM (titrated, usually from 76.8 µM), inactives show top-dose activity, negative = inhibition, actives largely listed as inhibitors; hit rate 0.12% among 410,000; AID 624173, 2012; active means well fitted curve in the direction sought with a large enough effect; inconclusive means small, poorly fitted or top-dose-only effect, or another doubt; inactive means no such curve, though single readings can be large; an effect the other way counts as inactive or inconclusive; further: potency means the concentration at half of the fitted maximal effect; on the % scale 0 is the no-effect control and ±100 the full control effect; nearly all actives have a fitted effect of over 50% in size
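Readout: single end-point luminescence (Kinase-Glo Plus, 10 min). Reaction conditions were TbPYK/substrate plus 130 uM ADP, 45 min at RT, pH 7.2 TEA buffer. No-enzyme wells served as controls, and data were normalized before concentration-response fitting.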
LmPK inh – qHTS Assay for Inhibitors of Leishmania Mexicana Pyruvate Kinase (LmPK). Q27686. purified LmPK, Kinase-Glo ATP luminescence, 1 h. Potency, µM (titrated, usually from 57.5 µM), for the others: at the highest dose activity change, negative = inhibition, hits mostly inhibitors. hit rate 0.37% among 290,000. AID 1721, 2009; active means well fitted curve in the direction sought with a large enough effect; inconclusive means small, poorly fitted or top-dose-only effect, or another doubt; inactive means no such curve, though single readings can be large; an effect the other way counts as inactive or inconclusive; further: potency means the concentration at half of the fitted maximal effect; on the % scale 0 is the no-effect control and ±100 the full control effect
Target sequence (Q27686 whole entry, looked up): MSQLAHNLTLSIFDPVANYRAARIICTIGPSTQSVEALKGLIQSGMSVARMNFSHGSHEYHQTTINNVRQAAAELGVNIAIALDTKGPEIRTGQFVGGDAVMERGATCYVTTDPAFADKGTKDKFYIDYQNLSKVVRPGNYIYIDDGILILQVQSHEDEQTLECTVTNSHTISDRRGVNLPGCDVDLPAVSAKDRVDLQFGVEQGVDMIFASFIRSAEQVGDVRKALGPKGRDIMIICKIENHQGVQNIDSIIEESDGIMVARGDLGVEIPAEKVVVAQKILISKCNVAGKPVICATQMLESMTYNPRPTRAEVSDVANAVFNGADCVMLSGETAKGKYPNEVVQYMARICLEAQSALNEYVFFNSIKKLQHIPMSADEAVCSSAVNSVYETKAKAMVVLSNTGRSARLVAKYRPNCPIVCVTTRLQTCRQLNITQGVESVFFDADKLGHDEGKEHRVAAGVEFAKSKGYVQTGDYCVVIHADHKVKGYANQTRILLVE
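Kinase-Glo luminescence read after 1 h RT reaction of 0.1 nM LmPK with 0.5 mM PEP and 0.1 mM ADP. Activity scaled between uninhibited and enzyme-free controls.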
Flu NS1 inh – Assay for Inhibitors of Influenza NS1 Protein Function: Hit Validation; activity change, negative = inhibition, % at 32.9 µM; shares compounds with NS1 function inh; influenza NS1 function cell assay, 15-point titration; AID 492980, 2010; 1,400 tested, under 10 active; further: 0% is about no effect
Flu PR8 replic – Assay for Inhibitors of Influenza NS1 Protein Function: Influenza virus replication assay in MDCK cells infected with virus A/PR/8/34; hit rate 30% among 95; shares compounds with NS1 function inh; virus titer (log TCID50), log10 TCID50 at 5 µM; MDCK infected influenza A/PR/8/34, virus titer TCID50; stronger effect = lower value; call rule not given here
* marks the source's active call; other numbers are inactive results; ? = inconclusive; . = no result shown; [ ] = dose if it differs, or a comment. Many of the other results were omitted from the sample, so hits are more common in it than they were. Unless noted, the call rests on the fitted dose curve.

SMILES	Cycloheximide cs	Shiga toxin inh	SARS PLP yeast	NS1 function inh	TbPYK inhibitor	LmPK inh	Flu NS1 inh	others
CC(=O)NNc1nc(-c2ccccc2)cs1	1	-6	0%	.	-15%	0%	.
CC(=O)C[C@@H](O)CC(=O)[C@@H]1OC(=O)[C@H](C)C/C=C\Cc2ccccc21	.	.	-8%	.	0%	.	.
CCn1cc(CN2CCCC(CNC(=O)COc3ccccc3OC)C2)c(C)n1 (stereo unspecified)	-2	-11	1%	13%	16%	0%	.
CNS(=O)(=O)c1cccc(C(=O)OCC(=O)Nc2ccc(N3CCCCC3)cc2)c1	17	26	-4%	6%	-2%	8%	.
Cc1cc2cc(CNC(=O)c3ccc(S(=O)(=O)N4CCOCC4)cc3)ccc2n1C	5	11	13%	11µM*	2%	-3%	0
COc1ccc(C(=O)Cn2nnc(-c3ccccc3NC(=O)c3ccco3)n2)cc1	3	53	3%	10µM*	-16%	4%	9
O=C(Nc1ccc(F)cc1)c1cccc(N2CCCS2(=O)=O)c1	.	.	.	.	-5%	.	.
O=C(CCCN1C(=O)c2cccc3cccc(c23)C1=O)N1CCN(c2ccc(F)cc2)CC1	-1	10	0%	3%	0%	7%	.
O=C(COC(=O)c1cccc2ccccc12)Nc1ncc(C(F)(F)F)cc1Cl	-2	3	8%	4.5µM*	5%	18%	8
CSc1ccccc1NC(=O)c1ccco1	-2	2	-3%	-6%	-12%	15%	.
Cn1c(CCN2CCCCC2)nc2cc(NS(=O)(=O)c3ccc(Cl)cc3)ccc21	7	-4	7%	0.89µM*	1%	5%	-23
CCN(CC)C(=O)c1sc(NC(=O)c2ccc(Br)o2)c(C(=O)OC)c1C	-6	-23	4%	-7%	-5%	5%	.
Cc1cc(-c2csc(NC(=O)c3ccc(=O)n(C)n3)n2)c(C)n1CC1CCCO1 (stereo unspecified)	-2	-7	-4%	20µM*	?	-7%	12
CC1CCc2cc(F)ccc2N1C(=O)CSc1nnc2c(n1)[nH]c1ccc(F)cc12 (stereo unspecified)	3	-2	4%	?	8%	5%	3
COc1ccccc1NC(C)C(=O)N/N=C/c1ccccc1OCc1cccc(Br)c1 (stereo unspecified)	5	30	-7%	16µM*	5%	5%	-13
O=C1N/C(=N/N=C/c2ccccc2)SC1(c1ccccc1)c1ccccc1	-3	17	15%	14µM*	1%	15%	2
COc1ccc(COc2cc(-c3cccc(OC)c3)nc3ccc(NC(=O)c4ccc(N(C)C)cc4)cc23)cc1	1	-5	6%	10µM*	0%	1%	?
Cc1ccc2c(c1)C(=O)C(=O)N2CC(=O)Nc1ccc(N2CCOCC2)cc1	-2	22	0%	-1%	2%	8%	.
CCCCc1n[nH]c2c1/C(=N/O)CC(c1ccccc1)C2 (stereo unspecified)	27*	66	5%	?	-10%	0%	8
N#Cc1nc(COc2ccc(Cl)cc2Cl)oc1N1CCN(c2ccccc2)CC1	9	-4	-10%	11µM*	2%	5%	16
Cc1ccc(NC(=O)c2cc(NC(=O)C3CC=CCC3C(=O)O)ccc2N2CCOCC2)cc1 (stereo unspecified)	-3	-12	-1%	7.9µM*	4%	0%	23
O=C(NCc1cccs1)C1CCCN1C(=O)Nc1ccccc1Cl (stereo unspecified)	-5	-8	0%	?	-2%	1%	4	Flu PR8 replic=8.5
Cc1ccc(-n2c(-c3ccncc3)n[nH]c2=S)cc1C	-5	-7	0%	12%	?	-2%	.
Cc1ccccc1NC(=O)C1CCCN(S(=O)(=O)c2cnc[nH]2)C1 (stereo unspecified)	-1	-5	0%	14µM*	-5%	-3%	3
O=[N+]([O-])c1ccc(N(c2ccccc2)c2ccccc2)cc1	-2	4	-27%	?	0%	5%	?
SMILES	Cycloheximide cs	Shiga toxin inh	SARS PLP yeast	NS1 function inh	TbPYK inhibitor	LmPK inh	Flu NS1 inh	others
CC(Nc1nc(-c2cccc(Br)c2)cs1)c1nc2cc(Cl)c(N3CCCCC3)cc2n1CCOCCO (stereo unspecified)	7	25	12%	10µM*	2%	-1%	-9
COc1ccc(/C=N/NC(=O)c2ccccc2Cl)cc1CSc1nc2ccccc2s1	0	16	-14%	14%	4%	-3%	.
O=C(CNC(=O)CNC(=O)c1ccc(Cl)cc1Cl)NCc1cccc(Cl)c1	1	-2	?	-4%	9%	-11%	.
CCc1nc2ccc(C(=O)NCC3CCCCC3)cn2c1N(CCC(C)C)CCN(C)C	.	.	.	.	-7%	.	.
COc1cccc(NS(=O)(=O)c2ccc3[nH]cc(C(=O)NCCC(C)C)c(=O)c3c2)c1	1	-10	-8%	4.5µM*	-4%	8%	-6
COCCN(C(=O)COC(=O)Cc1cccc(OC)c1)c1c(N)n(CC(C)C)c(=O)[nH]c1=O	.	.	-4%	.	2%	.	.
CCCCn1c(=O)cc(O)c2ccccc21	-3	-16	-4%	10µM*	4%	-6%	27
COc1ccc(C2C(C(=O)c3sc(C)nc3C)=C(O)C(=O)N2CCCn2ccnc2)cc1OC (stereo unspecified)	-3	-10	4%	1.8µM*	-17%	0%	-6
COc1ccc2c(CNCc3ccccc3OC)c(C(=O)O)n(Cc3ccc(F)cc3Cl)c2c1	.	.	.	.	3%	.	.
CCc1ccc(-c2csc(NC(=O)C3=COCCO3)n2)cc1	.	.	-3%	.	-4%	.	.
c1ccc(CCNC2=NCCCS2)cc1	4	0	-5%	?	-5%	-2%	-9
Cc1cccnc1NC(=O)Nc1cccc(F)c1	.	.	.	.	-6%	.	.
Cc1nn(C)c(C)c1CCC(=O)N1CCCC(N2CCN(c3ccc(F)cc3)CC2)C1 (stereo unspecified)	6	24	2%	?	-7%	6%	-9
